# Measurements as given in PMC13494018.
# Unmarked numbers belong to inactive results. How the calls were made is not given here.
# B1: design_605_6ebdab39-eaab-4492-afcb-164e20c3b25e_128_dldesign_0_cycle1_af2pred (protein)
# chain: MEEKKAEEKKLKEKKEEAKEYLRRAKRAMGRAMVKGDEEAFELAEEAVYLAHLAIKDPKYIEEAKKKTEEAEKRVEA
# B2: design_605_6ebdab39-eaab-4492-afcb-164e20c3b25e_1054_dldesign_0_cycle1_af2pred (protein)
# chain: DVTEKAKKAAEEALKADAETAAKLLSEAAKLAVEAGDSEGMHIIRQAISEMDFAGKKEGAAKARAAAAAAVRARQAALAA
# B3: design_605_6ebdab39-eaab-4492-afcb-164e20c3b25e_1026_dldesign_0_cycle1_af2pred (protein)
# chain: AEKEETEEKAKEVLKKAEEAAEKILKKDPKKAQEVYRIIFLGESKRLAGDYEEALKLYEEALKKAEELNKEL
# B4: design_605_6ebdab39-eaab-4492-afcb-164e20c3b25e_501_dldesign_0_cycle1_af2pred (protein)
# chain: AAAEEAAKKALKELKEEAKKLVEEAKKSNAEEAKKKRKEVVELGKEYAEKAAASPEVQKEIAKVVHEAQEELAEAAFEHSRKEKE
# B5: design_605_6ebdab39-eaab-4492-afcb-164e20c3b25e_648_dldesign_0_cycle1_af2pred (protein)
# chain: AEAEELKKKASQYLMEAFDTGSEEELKKAIEYAEKAAEAASEEEGKKILEEKEKMKKGFERFLKAYKEAQKKAEE
# B6: design_605_6ebdab39-eaab-4492-afcb-164e20c3b25e_494_dldesign_0_cycle1_af2pred (protein)
# chain: AEALEKGKAASAALDANIATGFATAEKTGDKAAAGAAAVAATAEAGAAIGPEAAEKGRRVMTSIFDGYVKA
# B7: design_605_6ebdab39-eaab-4492-afcb-164e20c3b25e_689_dldesign_0_cycle1_af2pred (protein)
# chain: GAAQEEADKALEKAGKILKEAEKLAKEAAKIGTEEEAKELEELIKKAKELLEKGKASTPEEKKKLAVEAAEYAHEARALAKHILASK
# B8: design_605_6ebdab39-eaab-4492-afcb-164e20c3b25e_778_dldesign_0_cycle1_af2pred (protein)
# chain: EVKELIKKAKELIEKAEKLTKSGEKLEEGEKAAEEAKKVVEEAKKVAKDSTPEEKFAVAEALAELRNVEREIKKAKEEK
# B9: design_605_6ebdab39-eaab-4492-afcb-164e20c3b25e_1493_dldesign_0_cycle1_af2pred (protein)
# chain: TIEKNVALAEKLAERAKEVAKKAAADPNKKEAAKLAKKAAELAKEAAALAKEGKIAEGAKKMHEARELLAEAEHLLRK
# B10: design_605_6ebdab39-eaab-4492-afcb-164e20c3b25e_904_dldesign_0_cycle1_af2pred (protein)
# chain: AEAEKKAKEGKEKMEAGKKKLAEAKKTGSAELAKEAAKLFKEAGKLFAAVPEQQANAAEAAKLAHEAYELAAEARAK
# B11: design_605_6ebdab39-eaab-4492-afcb-164e20c3b25e_445_dldesign_0_cycle1_af2pred (protein)
# chain: AKEKALIDLQIAEQMAEAAKEGYAGTAAAKRAAKAAKRAIKLDPSLAEEAVKIMKELAKAAAKQDPEAGKVAAKELKEVEKEAKKVKE
# B12: design_605_6ebdab39-eaab-4492-afcb-164e20c3b25e_758_dldesign_0_cycle1_af2pred (protein)
# chain: SEYFKEAVDVASKIVRAYHALAAVFPETAAQLEADGDAKVDKVMAAAELAEKDPEKGKAELEKQKAEAEKIKAEADKAAAAAR
# B13: design_605_6ebdab39-eaab-4492-afcb-164e20c3b25e_565_dldesign_0_cycle1_af2pred (protein)
# chain: AVEKTIAELLKAASAAIIELFDDPEKGRAKLAEVLAKAEAAAKAASPKDAAKIQAALDEMKKRGEAAIKRVEEDEKIAK
# B14: design_605_6ebdab39-eaab-4492-afcb-164e20c3b25e_1473_dldesign_0_cycle1_af2pred (protein)
# chain: AKEILDAQMKILDAANEAEKVDPELGKEIREKYKKVAEEGKKLSPEEALKALKAMAEEAEKKAKEAKKEAEKKKLE
# B15: design_605_6ebdab39-eaab-4492-afcb-164e20c3b25e_165_dldesign_0_cycle1_af2pred (protein)
# chain: AAAAEAAAKEAAAKLAIAEARALIRAGRANPKFGVELALEGAKIAREAAKKNPAMKEELEKTAKEAEKEAKKLA
# B16: design_605_6ebdab39-eaab-4492-afcb-164e20c3b25e_1042_dldesign_0_cycle1_af2pred (protein)
# chain: ELEKLAKKAEDAAAVLKNSKARAHALSAALQLEAGNKELAKKSATAAAAVLDANPDITPEEEKARDALKEIADWLA
# B17: design_605_6ebdab39-eaab-4492-afcb-164e20c3b25e_858_dldesign_0_cycle1_af2pred (protein)
# chain: ALEEFKKLLQKLIDLTAAVPEAAKAREELENGTPREALKAAIKAAKAKAAADPSVAPELEKLVHELSQAAAEAELELKK
# B18: design_605_6ebdab39-eaab-4492-afcb-164e20c3b25e_1133_dldesign_0_cycle1_af2pred (protein)
# chain: NAAEIAAAKAALAEARAAFEAAGAALVAADPSYAPQVAKALARIDKLEADGKANPALAAEYYQLATDIAEDQAANAKKLLAAIT
# B19: design_605_6ebdab39-eaab-4492-afcb-164e20c3b25e_1027_dldesign_0_cycle1_af2pred (protein)
# chain: ALEEAKKKIEEAEKRASKRLDEVAAKVSPEEAKKLEEAKKELKEKTEKAKKLSPEEAIKLAAEAAAKAYEAAAEARAKE
# B20: design_605_6ebdab39-eaab-4492-afcb-164e20c3b25e_661_dldesign_0_cycle1_af2pred (protein)
# chain: MEEFEKLVKEAEKLIKKALESKDKEERKKLVEEAKEVLKKAQKLGKELAAKSTPEEAKEIVEKMHELHEKLAEAKQKAS
# B21: design_605_6ebdab39-eaab-4492-afcb-164e20c3b25e_1481_dldesign_0_cycle1_af2pred (protein)
# chain: SEVEEAIKKIKDTAAKATAAAIAAAAVDPTLGANVAADGQAKLTELAWEYSKKYPEHKEEIEKTRKEERKAMRDAVGAAIAAVA
# B22: design_605_6ebdab39-eaab-4492-afcb-164e20c3b25e_437_dldesign_0_cycle1_af2pred (protein)
# chain: MKEEAEEAKKRAEAIKKAAKEDPDKAAALIAKGFASPLAAAVKAAPPETRAEAAAQAAKVATRILENEARSYERTAN
# B23: design_605_6ebdab39-eaab-4492-afcb-164e20c3b25e_178_dldesign_0_cycle1_af2pred (protein)
# chain: MSEEIKKKAEEIVEEALKKAEAAPTVEEAQAILDEALDKAVSLGKTIEEKKYAADLVSKARKKLREVWKAR
# B24: design_605_6ebdab39-eaab-4492-afcb-164e20c3b25e_558_dldesign_0_cycle1_af2pred (protein)
# chain: EEEKKLVELLHEAQELAAEAEFYSKKDKEKSKEYIEKATKKIEEAAKLAGFEPIKAKNVEDLKEVLKEAIKKASERIKERKA
# B25: design_605_6ebdab39-eaab-4492-afcb-164e20c3b25e_707_dldesign_0_cycle1_af2pred (protein)
# chain: MKKQAIELAEEAKELMEKEGATPEAVALASSALRTAGFPRELAEEVREAYKKDKEEGEKKLKEAVKLVLERAKKK
# B26: design_605_6ebdab39-eaab-4492-afcb-164e20c3b25e_737_dldesign_0_cycle1_af2pred (protein)
# chain: MEELKEQIKEIKEKAEEILKNKETASLGILAESNAEDAEKLLKAGEADPSTKEKNVAEAKKFLKAAKEYAEKGLELMKKLK
# B27: design_605_6ebdab39-eaab-4492-afcb-164e20c3b25e_390_dldesign_0_cycle1_af2pred (protein)
# chain: KEEKVEEVKKKMEESSLAEAVFIGIEAVMEFTKDAPEYMRKIVKAGRKGGEEGDEEKAKKEMAEIVKKAAE
# B28: design_605_6ebdab39-eaab-4492-afcb-164e20c3b25e_1408_dldesign_0_cycle1_af2pred (protein)
# chain: AEEEEKIKKKAKEIVDTIVKAAKEGLEKARKTAAELAKKYGMKTEDAALVRSLAVKTAKEGGKYYEDAVEAAVEGIKE
# B29: design_605_6ebdab39-eaab-4492-afcb-164e20c3b25e_250_dldesign_0_cycle1_af2pred (protein)
# chain: AAAAAAARLAAGLAAAAKFVEEATKKAREIAAKKTPEESAKAKAEVEEYEAMARDALAMGNAAGARSIARLALEKVS
# B30: design_605_6ebdab39-eaab-4492-afcb-164e20c3b25e_1459_dldesign_0_cycle1_af2pred (protein)
# chain: AAEEARKKKLEEFAKKAKEAAKKFSPEYAKKAKEAAKLYEQGKTATPAEAAALAQKARQLLAEAEYEDKK
# B31: design_605_6ebdab39-eaab-4492-afcb-164e20c3b25e_1415_dldesign_0_cycle1_af2pred (protein)
# chain: AAKLEAKMKAMDMAVEAGEADAEDEEKGKEKLEELKKMVEEIAKEIGEEAGESAWRIAMDVYEHTVKMKK
# B32: design_605_6ebdab39-eaab-4492-afcb-164e20c3b25e_593_dldesign_0_cycle1_af2pred (protein)
# chain: EVEAKASEVAARARQVIAEAEYLERRAKKEGDKEKEKKAKEAKELAEKALELIKKGGLEGVEKAEKLVEEAEKLLEE
# B33: design_605_6ebdab39-eaab-4492-afcb-164e20c3b25e_883_dldesign_0_cycle1_af2pred (protein)
# chain: DAEIQAILEQAKKALKAAKESLEKGKKYEEEGKKNLAEAYYEHAIHNAEQAIKLAEQNIAAGGKPEEAQKIKDEAKKVKEEAKG
# B34: design_605_6ebdab39-eaab-4492-afcb-164e20c3b25e_729_dldesign_0_cycle1_af2pred (protein)
# chain: SSSKETSEFNRELQKRARAAGEELEKKSKNPEAGKEAKKLLSNGLMESFDKSSKEEAKAALDKAIAEAKKHVEEAS
# B35: design_605_6ebdab39-eaab-4492-afcb-164e20c3b25e_799_dldesign_0_cycle1_af2pred (protein)
# chain: GEKEKLKKEAEELEKKAKELEKKAEEKFKKNIKKGSKALSYVEQAKNAAKVAKKYAEEGKVEEAKKALEKAKEYLKKAKEYVEE
# B36: design_605_6ebdab39-eaab-4492-afcb-164e20c3b25e_1234_dldesign_0_cycle1_af2pred (protein)
# chain: SGVKETAIEVAEDAKKAAEEAEKLAKEKPEFAKELKKVAEKAKKAAKKALEGAKKSEEEARKATAEAATALALAENVIDTVKLA
# B37: design_605_6ebdab39-eaab-4492-afcb-164e20c3b25e_768_dldesign_0_cycle1_af2pred (protein)
# chain: DIAKLAEKAAKALKKAAEEGLEALAKAAALVQEARAEAKFKGLKEVAELLEKALKLAREAGKTEDEEERKALAEKAAKYAEEAAKKAK
# B38: design_605_6ebdab39-eaab-4492-afcb-164e20c3b25e_258_dldesign_0_cycle1_af2pred (protein)
# chain: KAKELSKIVHEGFQAAKELELLAKKDPRMKPAAEEAEKLRKKAVEAAKAGDYEKAAEYAKKLKELAEKALKEYE
# Molecular target: VTCN1, Q7Z7D3
# Sequence (Q7Z7D3 whole entry): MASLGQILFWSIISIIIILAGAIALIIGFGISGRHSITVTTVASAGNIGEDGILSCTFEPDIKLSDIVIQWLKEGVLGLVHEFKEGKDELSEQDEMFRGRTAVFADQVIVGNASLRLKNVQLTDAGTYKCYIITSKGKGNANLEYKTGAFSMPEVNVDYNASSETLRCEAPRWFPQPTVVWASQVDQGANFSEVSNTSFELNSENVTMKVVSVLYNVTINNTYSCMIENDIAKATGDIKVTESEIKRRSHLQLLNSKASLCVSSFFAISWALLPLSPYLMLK
row,Binder,binding in a display sort
1,B1,not found
2,B2,not found
3,B3,not found
4,B4,not found
5,B5,not found
6,B6,not found
7,B7,not found
8,B8,not found
9,B9,not found
10,B10,not found
11,B11,not found
12,B12,not found
13,B13,not found
14,B14,not found
15,B15,not found
16,B16,not found
17,B17,not found
18,B18,not found
19,B19,not found

row,Binder,binding in a display sort
1,B20,not found
2,B21,not found
3,B22,not found
4,B23,not found
5,B24,not found
6,B25,not found
7,B26,not found
8,B27,not found
9,B28,not found
10,B29,not found
11,B30,not found
12,B31,not found
13,B32,not found
14,B33,not found
15,B34,not found
16,B35,not found
17,B36,not found
18,B37,not found
19,B38,not found
